Screens (PubChem BioAssay)
Compounds with a hit are over-represented: about 11% of the library has one in this group of screens.
JMJD2A Tudor inh: blocks the human JMJD2A Tudor domain. O75164. Potency, µM (series often up to 114 µM), without a hit: top-dose activity change, negative = inhibition, hits mostly inhibitors. AlphaScreen JMJD2A-Tudor / H3K4me3 peptide binding. hit rate 4.4% among 390,000; further: on the % scale 0 is the no-effect control and ±100 the full control effect; nearly all actives have a fitted effect of over 50% in size
VDR inh: blocks the human vitamin D receptor; P11473; VDR-SRC2-3 peptide fluorescence polarization, 2 h; Potency, µM, for the others: max response, negative = inhibition, actives largely listed as inhibitors; hit rate 0.93% among 400,000; AID 504847; further: on the % scale 0 is the no-effect control and ±100 the full control effect
Target sequence (P11473 whole entry, looked up): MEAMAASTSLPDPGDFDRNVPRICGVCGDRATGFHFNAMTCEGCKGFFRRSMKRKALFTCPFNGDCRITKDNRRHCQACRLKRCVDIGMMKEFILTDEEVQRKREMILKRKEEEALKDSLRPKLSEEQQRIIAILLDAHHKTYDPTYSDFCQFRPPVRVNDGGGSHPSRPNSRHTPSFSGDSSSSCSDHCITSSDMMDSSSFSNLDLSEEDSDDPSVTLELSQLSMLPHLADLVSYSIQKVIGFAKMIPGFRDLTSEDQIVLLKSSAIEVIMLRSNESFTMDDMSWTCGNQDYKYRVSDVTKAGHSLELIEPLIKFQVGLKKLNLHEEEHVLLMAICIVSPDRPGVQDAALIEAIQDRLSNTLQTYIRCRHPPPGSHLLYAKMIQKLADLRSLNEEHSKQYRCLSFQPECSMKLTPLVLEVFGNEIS
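Reagent solutions, kept cold and dark, are dispensed first; compounds are then pinned in at 23 nl, plates briefly spun, and incubated 2 h at ambient temperature. Inhibition of VDR–SRC2-3 peptide binding is read by fluorescence polarization.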
G9a inh: G9a (human) methyltransferase inhibition; Q96KQ7; G9a H3K9 monomethylation, AlphaScreen, 2 h; Potency, µM (series often up to 102 µM), inactives show at the highest dose activity, negative = inhibition, hits mostly inhibitors; hit rate 8.8% among 350,000; AID 504332; further: on the % scale 0 is the no-effect control and ±100 the full control effect; nearly all actives have a fitted effect of over 75% in size
Target sequence (Q96KQ7 913-1193 limits assumed): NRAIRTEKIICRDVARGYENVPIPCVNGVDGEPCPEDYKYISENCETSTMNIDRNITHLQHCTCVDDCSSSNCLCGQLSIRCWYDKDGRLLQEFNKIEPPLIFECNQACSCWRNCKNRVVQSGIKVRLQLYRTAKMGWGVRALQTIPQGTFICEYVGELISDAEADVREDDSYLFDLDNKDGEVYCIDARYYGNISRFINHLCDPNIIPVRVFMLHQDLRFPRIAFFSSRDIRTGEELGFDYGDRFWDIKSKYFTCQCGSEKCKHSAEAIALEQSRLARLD
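Chemiluminescent proximity detection of H3K9 monomethylation, read after 10 min bead incubation in the dark. Reaction: 20 nM G9a, 500 nM biotin-H3K9 peptide, 20 uM SAM cofactor, 2 h, room temperature, following 15 min enzyme-compound preincubation.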
PLK1 PBD block: blocks phosphopeptide binding to human PLK1 polo-box domain. hit rate 2.8% among 360,000. P53350. Plk1 PBD binding of FITC phosphopeptide, fluorescence polarization. Potency, µM, inactives show max response, negative = inhibition, usual class: inhibitors. AID 720504; further: series mostly up to about 57 µM; on the % scale 0 is the no-effect control and ±100 the full control effect; nearly all actives have a fitted effect of over 65% in size
HP1b binding inh: inhibitors of HP1-beta chromodomain binding to methylated histone tails. P83916. Potency, µM (series often up to 114 µM), for the others: at the top dose activity change, negative = inhibition, hits mostly inhibitors. hit rate 0.56% among 390,000. AlphaScreen HP1-beta / biotin-H3K9me3 peptide binding; further: nearly all actives have a fitted effect of over 70% in size
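Compound inhibition of the preformed complex between 50 nM HP1-beta and 50 nM biotinylated H3K9me3 peptide was read by AlphaScreen. Buffer was PBS pH 7.4 with 0.01% Tween-20. Incubations ran 30 min at room temperature, with 10 ug/mL donor/acceptor beads.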
BAZ2B block: inhibitors of human BAZ2B bromodomain. AlphaScreen BAZ2B-H3K14Ac peptide displacement. AID 504333. Potency, µM (series often up to 114 µM), without a hit: top-dose activity change, negative = inhibition, actives largely listed as inhibitors. hit rate 4.4% among 360,000. Q9UIF8; further: on the % scale 0 is the no-effect control and ±100 the full control effect; nearly all actives have a fitted effect of over 60% in size
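AlphaScreen displacement: compounds (up to 110uM) incubated 30 min at room temperature with a preformed 50 nM BAZ2B/50 nM biotinylated H3K14Ac peptide complex in PBS pH 7.4 with Tween-20. Donor and acceptor beads at 10 ug/mL final added, 20 min light-protected before reading.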
The depositor's hits bear a star; [ ] = remark or other dose. The call rests on the fitted dose curve; in most records, active means well fitted curve in the direction sought with a large enough effect; inconclusive means small, poorly fitted or top-dose-only effect, or another doubt; inactive means no such curve, though single readings can be large; an effect the other way counts as inactive or inconclusive. Potency means the concentration at half of the fitted maximal effect.

`COc1cc2c(cc1OC)CN(Cc1ccc(C)cc1)CC2` gave JMJD2A Tudor inh -15.0%, VDR inh -5.3%, PLK1 PBD block -4.9%, HP1b binding inh 25.8% and BAZ2B block -8.5%.
Screening COc1ccccc1CNC(=O)CCNS(=O)(=O)c1ccc2c(c1)CC(C)N2C(C)=O (stereo not drawn) returned JMJD2A Tudor inh -8.8%, VDR inh -7.2%, G9a inh -3.2%, PLK1 PBD block -6.8%, HP1b binding inh 58.9% and BAZ2B block -19.8%.
CCN(CCNC(=O)C1CCN(Cc2nc(-c3cccc(Cl)c3)oc2C)CC1)c1ccccc1 was read as JMJD2A Tudor inh 39.8µM*, VDR inh -9.9%, G9a inh inconclusive, PLK1 PBD block 2.8%, HP1b binding inh inconclusive and BAZ2B block 39.8µM*.
For CCOC(=O)c1ncn2c1C(=O)OC2(C)C the results were JMJD2A Tudor inh 17.8µM*, VDR inh -14.0%, G9a inh inconclusive, PLK1 PBD block -0.5%, HP1b binding inh 7.8% and BAZ2B block inconclusive.
For Cc1cc2cc(CNC(=O)c3ccc(S(=O)(=O)N(C)C)cc3)ccc2n1C the results were JMJD2A Tudor inh -31.3%, VDR inh 0.4%, G9a inh inconclusive, PLK1 PBD block 2.1%, HP1b binding inh 13.2% and BAZ2B block -23.6%.
CN1CCN(c2ncc3c(n2)CCN(Cc2ccc(Br)s2)C3)CC1 was read as JMJD2A Tudor inh 79.4µM*, VDR inh 1.6%, G9a inh -6.0%[12.7 µM], HP1b binding inh 11.0% and BAZ2B block -27.7%.
`CN1CCN(C(=O)c2cc([N+](=O)[O-])ccc2Cl)CC1` gave JMJD2A Tudor inh -16.0%, VDR inh 0.8%, G9a inh 50.1µM*, PLK1 PBD block 5.5%, HP1b binding inh 38.4% and BAZ2B block -0.9%.
Screening Cc1cc(C)c(OCC(=O)Nc2nc(-c3ccccn3)cs2)c(C)c1 returned JMJD2A Tudor inh -21.1%, VDR inh 6.2%, G9a inh 44.7µM*, PLK1 PBD block -18.0%, HP1b binding inh 15.3% and BAZ2B block 50.1µM*.
For CCCNC(=S)NNC(=O)c1cc(-c2cccnc2)nc2ccccc12 the results were JMJD2A Tudor inh -19.1%, VDR inh 7.6%, G9a inh -5.7%[0.501 µM], PLK1 PBD block -3.4%, HP1b binding inh 43.6% and BAZ2B block -4.7%.
For COc1ccc(C(=O)CCS(=O)(=O)c2ccc(C)cc2)cc1OC the results were JMJD2A Tudor inh -18.5%, VDR inh inconclusive, G9a inh -22.1%, PLK1 PBD block 11.9µM*, HP1b binding inh 48.9% and BAZ2B block 3.4%.
Cc1ccc(-c2nc(-c3cc4cccc(OCc5cccc(F)c5)c4oc3=O)no2)cc1 was read as JMJD2A Tudor inh -25.6%, VDR inh -4.0%, G9a inh 4.9%[59 µM], HP1b binding inh 33.5% and BAZ2B block 0.7%.
For Cc1ccc(S(=O)(=O)c2nc(-c3ccco3)oc2SC(C)C)cc1 the results were JMJD2A Tudor inh -15.7%, VDR inh 8.7%, G9a inh 44.7µM*, PLK1 PBD block -22.4%, HP1b binding inh 14.3% and BAZ2B block -13.8%.
For O=C(Nc1ccccc1N1CCCC1)c1ccc(N2CCCC2=O)cc1 the results were JMJD2A Tudor inh -23.0%, VDR inh -7.7%, G9a inh 35.5µM*, PLK1 PBD block -3.0%, HP1b binding inh 8.1% and BAZ2B block -23.7%.
CC(=O)C1=C(O)C(=O)N(CCc2c[nH]c3ccccc23)C1c1ccc(O)cc1 (stereo not drawn) was read as JMJD2A Tudor inh 89.1µM*, VDR inh -5.2%, G9a inh -23.0%[59 µM], PLK1 PBD block -9.4%, HP1b binding inh 8.0% and BAZ2B block -30.9%.
Screening COCCNC(C)C(=O)Nc1ccc(Br)cc1 (stereo not drawn) returned JMJD2A Tudor inh 3.98µM*, VDR inh -5.9%, G9a inh 11.2µM*, PLK1 PBD block -5.9%, HP1b binding inh -34.8% and BAZ2B block 50.1µM*.
`CC(=O)c1ccc(NS(=O)(=O)c2ccc3ccccc3c2)cc1` gave JMJD2A Tudor inh -16.3%, VDR inh -8.1%, G9a inh 5.4%[59 µM], PLK1 PBD block -6.9%, HP1b binding inh -6.2% and BAZ2B block -6.3%.
`COc1cccc(/C=N/NC(=O)C(=O)N2CCCC2)c1O` gave JMJD2A Tudor inh 79.4µM*, VDR inh -3.7%, G9a inh inconclusive, PLK1 PBD block -4.7%, HP1b binding inh 31.3% and BAZ2B block 15.8µM*.
COC(=O)c1ccc(S(N)(=O)=O)o1 was read as JMJD2A Tudor inh 0.4%, VDR inh 0.1%, G9a inh 20.0%[59 µM], PLK1 PBD block -8.9%, HP1b binding inh 29.7% and BAZ2B block -1.0%.
For COc1ccc(Cc2nnc(NS(=O)(=O)c3ccc(NC(C)=O)cc3)s2)cc1 the results were JMJD2A Tudor inh 7.1%, VDR inh -2.5%, G9a inh -21.0%, PLK1 PBD block -12.8%, HP1b binding inh 24.9% and BAZ2B block 6.8%.
O=C(O)Cc1ccc(NC(=O)C2CC=CCC2C(=O)O)cc1 (stereo not drawn) was read as G9a inh inconclusive and BAZ2B block 56.2µM*.
`COc1ccc(S(=O)(=O)N2CCC(C(=O)Nc3ccccc3N3CCCC3)CC2)cc1OC` gave JMJD2A Tudor inh -21.6%, VDR inh 4.0%, G9a inh 44.7µM*, PLK1 PBD block -2.1%, HP1b binding inh 10.7% and BAZ2B block -36.4%.
`O=C(Nc1ccc(O)cc1C(=O)O)c1ccc2c(c1)C(=O)N(Cc1ccco1)C2=O` gave JMJD2A Tudor inh inconclusive, VDR inh -8.5%, G9a inh inconclusive, PLK1 PBD block -19.4%, HP1b binding inh -9.1% and BAZ2B block 50.1µM*.
`Cc1cc(O)c(C(c2ccccc2)N2CCN(c3ccc(F)cc3)CC2)c(=O)n1Cc1ccco1` (stereo not drawn) gave JMJD2A Tudor inh inconclusive, VDR inh -6.9%, G9a inh inconclusive, HP1b binding inh 25.7%[57 µM] and BAZ2B block -28.3%.
`COc1ccc(C(=O)NCc2cc(C)nc3ccccc23)cc1` gave JMJD2A Tudor inh -12.4%, VDR inh 0.9%, G9a inh -4.4%, PLK1 PBD block inconclusive, HP1b binding inh 59.0% and BAZ2B block -37.3%.
`O=C(CC(C(=O)O)c1ccc(F)cc1)c1ccc(Cl)cc1` (stereo not drawn) gave JMJD2A Tudor inh -7.6%, VDR inh 1.6%, G9a inh 9.3%, PLK1 PBD block -8.8%, HP1b binding inh 47.1% and BAZ2B block -8.4%.
Screening CCCCCC(=O)Nc1ccccc1N1CCN(c2ccccc2)CC1 returned JMJD2A Tudor inh -7.9%, VDR inh -8.8%, G9a inh -6.9%[59 µM], PLK1 PBD block -4.2%, HP1b binding inh 60.5% and BAZ2B block 2.7%.
`CCc1ccc(S(=O)(=O)c2cn(Cc3ccccc3F)c3cc(OC)c(OC)cc3c2=O)cc1` gave JMJD2A Tudor inh -11.3%, VDR inh -11.4%, G9a inh -41.6%[59 µM], HP1b binding inh 41.2% and BAZ2B block -5.8%.
Screening O=C(NN=Cc1ccc(O)cc1)c1ccccc1NS(=O)(=O)c1cccs1 returned JMJD2A Tudor inh -15.6%, VDR inh -8.5%, PLK1 PBD block -4.0% and HP1b binding inh 18.5%.
